Laboratory results published in the supplement of paper PMC6555819.

Experiments:
Assay in all cases: PBM binding z-score (relative to random genomic background probes); higher = stronger binding; sequences stand for … in GC…GCGATTGACAGCGTAGAATGAAGG
[1] = tested on: RARb homodimer (NR concentration 270 nM)
How it was run: (§1)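 Binding z-scores were set against random background probes. The data came from custom Agilent 4×180K protein-binding microarrays carrying double-stranded probes with 34-nt variable regions, incubated 1 h with ligand-free nuclear receptor dimers. Partner-specific antibodies detected binding, and scanned fluorescence was regression-normalized.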

[2] = tested on: RARg:RXRa (NR concentration 270 nM, RXRa partner concentration 90 nM)
How it was run: as §1

[3] = tested on: RARg homodimer (NR concentration 270 nM)
How it was run: as §1

[4] = tested on: RXRa DBDmut IVT, anti-RXR (DBD mutation: RXRa K156A/R161A, NR concentration 90 nM)
How it was run: as §1

[5] = tested on: RXRa homodimer (NR concentration 180 nM)
How it was run: as §1

[6] = tested on: THRa:RXRa (NR concentration 90 nM, RXRa partner concentration 90 nM)
How it was run: as §1

[7] = tested on: THRa homodimer (NR concentration 90 nM)
How it was run: as §1

[8] = tested on: VDR homodimer (NR concentration 270 nM)
How it was run: as §1

| Sequence | PBM binding z-score [1] | PBM binding z-score [2] | PBM binding z-score [3] | PBM binding z-score [4] | PBM binding z-score [5] | PBM binding z-score [6] | PBM binding z-score [7] | PBM binding z-score [8] |
| --- | --- | --- | --- | --- | --- | --- | --- | --- |
| ACATGTAGGTTAGCTGGGGTCATTCAGACTAGGC | 3.72 | 4.24 | 2.97 | 2.34 | 5.59 | 5.12 | 3.49 | 5.66 |
| CCTACTGGGCCATCAGGTCATAGATATCAACGTT | 2.46 | 2.03 | 1.95 | -0.116 | 1.28 | 3.09 | 2.91 | 1.11 |
| ATACCAAGGTGCTCGTGAGGTCGTTGATACTAAC | 1.4 | 0.626 | 0.196 | 0.552 | 0.882 | 3.31 | 2.12 | 2.55 |
| ATCTCTAGGTAACCCAGTTCAGTGAATGCCGAAC | 0.825 | 0.714 | 0.439 | 0.564 | 0.828 | 1.45 | 0.872 | 1.39 |
| CGAACTAGGTCATCCAGGACAGTGTATACATTGA | 3.16 | 3.92 | 4.85 | 2.47 | 3.21 | 3.62 | 2.17 | 2.4 |
| ACAGGCAGGTGATGAAGGTAACTCAGGCTATCAT | 0.415 | -0.159 | 0.118 | -0.414 | 0.0459 | 0.973 | 0.276 | -0.29 |
| CGTCCAAGGTCATAGGAGGTCGGTGAAGACAGAT | 4.09 | 6.01 | 6.48 | 3.77 | 6.13 | 4.77 | 2.45 | 3.77 |
| CCTAGTTGGTAAGGAGGTCACACACCGGATATGA | 3.85 | 3.75 | 3.06 | 0.539 | 4.06 | 3.44 | 2.35 | 2.37 |
| TCTCGTTGGTCAAAGGTCACACACTCGAAATGCG | 5.23 | 7.05 | 6.09 | 1.99 | 8.17 | 4.2 | 2.63 | 2.94 |
| CCCACTGGGCCAAAAAGGTCATTGATGCCGATAA | 4.44 | 4.8 | 4.56 | 0.161 | 5.23 | 3.02 | 0.878 | 2.74 |
| GCTTACGGGTCAAAGCTTATAGCATGAATAGAAT | 2.29 | 4.92 | 4.8 | 2.48 | 5.91 | 2.12 | -0.718 | 0.809 |
| GCTTGTAGATCGAGGTTAAGAAAGACTAAGCTAA | 0.303 | 0.377 | 0.00467 | 0.166 | 1.04 | 1.38 | -0.253 | -0.273 |
| AGTCAAAGTTCAGGTCGAGGTAACGTAAAGCACG | 3.87 | 4.95 | 4.97 | 3.14 | 3.08 | 4.18 | 2.7 | 2.75 |
| TTACCAAGGTGGAGGTCGTTGATCCCTCTGTAGA | 1.15 | 0.155 | -0.0331 | 0.0989 | 1.41 | 1.4 | 0.145 | 1.32 |
| ATATGTAGGTTACATCTGGGTCATTCAGGCTATG | 3.02 | 3.33 | 2.31 | 0.961 | 2.38 | 3.17 | 1.31 | 1.8 |
| TAGCCTAGGTCATGCGGGCCACTATAGTGTCGGC | 2.97 | 4.13 | 4.41 | 0.662 | 3.23 | 3.15 | 0.932 | 1.08 |
| ATCTTTAGGTAACAAGTTCAGTGAAAGAGAGGAC | 2.04 | 1.56 | 1.48 | 1.65 | 0.993 | 2.13 | 1.4 | 2.79 |
| CCAAGTTGGTCAAGGTCACACACGCTATAGGTAC | 4.47 | 5.04 | 5.36 | 2.86 | 5.31 | 4.06 | 4.34 | 4.56 |
| TCATATAGGTCAATGCTAGGTGAAAGTCCGATCT | 3.86 | 5.46 | 5.11 | 2.09 | 4.2 | 3.7 | 0.903 | 0.879 |

| Sequence | PBM binding z-score [1] | PBM binding z-score [2] | PBM binding z-score [3] | PBM binding z-score [4] | PBM binding z-score [5] | PBM binding z-score [6] | PBM binding z-score [7] | PBM binding z-score [8] |
| --- | --- | --- | --- | --- | --- | --- | --- | --- |
| GGTGCTAGGTCAGGTTGGTCAGCTAACGGGTACG | 3.2 | 2.9 | 4.21 | 0.112 | 1.38 | 1.94 | 1.19 | 0.971 |
| GCAGACAGGTGAAACGAAGGTAACTCAGGGTGGC | 0.36 | 1.1 | 0.315 | -0.588 | 0.938 | 1.42 | -0.157 | -0.798 |
| ACAGACAGGTGATGAAAGTAACTCAGGCTATCAT | -0.49 | 0.123 | 0.169 | -0.387 | 0.297 | -0.0258 | -0.579 | -0.942 |
| GGAACGAGGGCAAGTTGATAGTAGAGTTTGATGG | 1.75 | 1.54 | 2.17 | 2.51 | 0.814 | 1.36 | 0.454 | 2.31 |
| GGAACGAGGGCACTCGAGTTGATAGCATGGCGAT | 0.585 | 0.902 | 1.45 | 2.21 | 0.67 | 2.41 | -0.47 | 1.75 |
| GCTTGTAGATCAAGGTTACGAAAGACTAAGCTAA | 0.837 | 0.713 | 0.558 | 0.173 | 1.09 | 1.81 | 0.263 | -0.274 |
| GGAACGAGGGCATCCGAGTTGATAGCATGGCGAT | 0.756 | 1.28 | 1.71 | 2.26 | 0.974 | 3.08 | -0.359 | 2.33 |
| CATACAGGGTCAGCTAGCCCAGAGTAGGGACGGC | 3.08 | 4.59 | 4.82 | 1.69 | 4.46 | 2.82 | 0.68 | 0.999 |
| TGAATGAGGTTATAAGATCACGGAACGTTGCAAA | 0.253 | 2.04 | 1.23 | 0.931 | 2.7 | 2.08 | 0.188 | 0.468 |
| CCTAGCAGGCCAATCAGGGTCACTCAAGGCTTGA | 3.13 | 2.79 | 2.02 | 0.629 | 3.31 | 4.68 | 1.15 | 1.77 |
| AGAATGAGGTTAAGACCAGGGAAACAGAATACAT | 1.01 | 1.97 | 1.33 | 0.973 | 2.47 | 2.48 | 0.691 | 0.514 |
| TATACAGGGTCAAACGCCAGAGTACGAATGTCGA | 3.44 | 5.93 | 5.27 | 3.62 | 6.88 | 3.56 | 0.861 | 4.28 |
| TTACCAAGGTGAGCTGACGTCGTTGATCCAACTC | -0.0202 | 0.00493 | 0.0726 | -0.698 | 0.32 | 0.839 | -0.28 | -1.04 |
| GCTGCTAGGTCAAGTGATGGTCAGCTAAAGCTCG | 3.68 | 4.85 | 5.33 | 1.6 | 2.93 | 2.85 | 0.545 | -0.211 |
| TCTAGTTGGACAAAGGTCACACACTCGAAATGCG | 5.06 | 6.62 | 5.93 | 1.75 | 7.13 | 4.12 | 1.8 | 2.24 |
| CGTGCTAGGTCAATGGTCAGCTAAAGCAGCTCGC | 2.95 | 3.8 | 4.95 | 1.67 | 2.31 | 2.23 | 0.655 | 0.301 |
| CCGACTGGGGCAGTAAGGTTACCATACCATCCGG | 1.56 | 0.667 | 0.917 | -1.01 | 0.78 | 1.87 | 1.08 | 0.0425 |
| TCTATTAGTTAAAGGGCAACCGACGAGTCCGTTT | 2.17 | 1.22 | 1.42 | 1.7 | 1.28 | 0.666 | -0.0439 | 1.77 |
| CAAACTAGGTCAAGGTCACAGTCGGTTTGTGCCA | 5.15 | 6.22 | 6.99 | 2.66 | 5.94 | 4.67 | 4.75 | 4.27 |

| Sequence | PBM binding z-score [1] | PBM binding z-score [2] | PBM binding z-score [3] | PBM binding z-score [4] | PBM binding z-score [5] | PBM binding z-score [6] | PBM binding z-score [7] | PBM binding z-score [8] |
| --- | --- | --- | --- | --- | --- | --- | --- | --- |
| TCTCGGAGTACACGAAAGGTCAGAGCTCGACATC | 4.24 | 3.91 | 3.72 | 1.14 | 3.87 | 3.02 | 0.15 | 0.908 |
| CAAACTAGGTCACCGCAAGGTCAAAGTCCGCATG | 5.35 | 8.07 | 7.32 | 2.61 | 6.15 | 4.68 | 4.38 | 4.3 |
| CCTGCTGGGCCATTCAGAGGTCATTGATCATATG | 4.1 | 4.63 | 3.19 | 1.05 | 3.79 | 3.24 | 1.12 | 3.17 |
| AGAATGAGGTTAAAATCAGGGAAACAGAATACAT | 0.545 | 1.94 | 1.31 | 1.51 | 2.62 | 2.4 | 0.43 | 0.808 |
| CCGAGTAGGTTATGGGGCGTTCAGGCAACGGTGA | 0.761 | 0.491 | 0.0403 | -0.298 | 0.251 | 0.608 | 0.402 | 0.062 |
| CCTATTATTTGACCATAAGGGCAACCGAAGCTCG | 2.16 | 1.05 | 1.21 | 1.06 | 0.762 | 1.83 | 2.31 | 2.19 |
| CCGACTGGGGCATAAGTTTACCATAAGCCAGCCC | 0.519 | 0.0613 | 0.233 | 0.17 | -0.0212 | -0.345 | -0.433 | -0.134 |
| TATACCGGGTCAAAGGCCAGAGTACGAATGTCGA | 3.15 | 4.74 | 4.08 | 1.38 | 5.91 | 3.36 | 0.712 | 1.98 |
| CGAACTAGGTCAGAACAGGACAGTGATGGATGAT | 2.11 | 2.39 | 2.83 | 0.564 | 1.13 | 3.48 | 0.141 | 0.283 |
| CCTAGCAGGCCAAGCTGGGTCACTCAAGGCTTGA | 2.2 | 1.64 | 1.65 | -0.265 | 1.17 | 3.28 | -0.143 | -0.334 |
| ACTATTAGTTGACTTAGGGCAACCCATACGACGC | 1.13 | 0.747 | 1.04 | 0.729 | 0.631 | 1.55 | 0.725 | 0.642 |
| GCATATTGGTAATACAAGGTGAAAGTCCGATTGT | 0.603 | 0.0948 | 0.327 | 0.349 | 0.367 | 2.39 | 1 | -0.108 |
| ATTGAAAGGTCGTGAGGTGAGTATACAGAAAGGC | 3.49 | 4.76 | 4.06 | 1.2 | 5.39 | 3.77 | 1.94 | 1.4 |
| CGTTCAAGGTCAAGGTCAGTGAAAGAGACTCGAA | 5.27 | 6.92 | 7.85 | 3.86 | 6.6 | 4.48 | 4.1 | 3.59 |
| CCGACTGCGGCAAAGGTTACCATACTCAGTACGA | 2.07 | 1.43 | 1.07 | 0.531 | 2.46 | 1.33 | 0.0326 | 0.183 |
| TCTGCAAGGTCAACGATGGTCAGCTAATCTGCTA | 4.58 | 6.12 | 6.75 | 2.83 | 5.75 | 4.24 | 2.36 | 1.62 |
| ATCTTTAGGTAAAGTTCAGTGAAAGATCGATAGA | 2.48 | 1.99 | 2.45 | 1.71 | 1.15 | 1.52 | 0.0896 | 1.95 |
| CGAACGAGGGCATGAGTTGTTAGCAAATGCCGAT | 0.54 | 0.951 | 1.44 | 2.23 | 0.556 | 1.08 | -0.284 | 1.12 |
